The panel holds about 83,000 compounds, 20% with a hit somewhere; the sample as a whole holds those more often.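 Cell lines were cultured in 96-well plates, exposed to a single compound concentration, and assessed for percent growth 48 hours later.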 A number with no mark means an inactive call. Activity calls are given as the source filed them. The calls were made as follows: active = growth percent below 10; inactive = the rest.

What all share (assay): NCI-60 one-dose screen, 48 h (100 = growth as untreated, 0 = no growth, -100 = all killed)
Common to all, as to settings: 10 µM unless noted

Assay [1] has as its system HCT-15 colon.
Assay [2] has as its system HT29 colon.
Assay [3] concerns SNB-75 CNS.
Assay [4] concerns SNB-19 CNS.
Assay [5] concerns U251 CNS.
Assay [6] has as its system PC-3 prostate.
The subject of assay [7] is SK-MEL-5 melanoma.
The subject of assay [8] is LOX IMVI melanoma.
Assay [9] deals with SK-MEL-28 melanoma.
Assay [10] deals with UACC-62 melanoma.

In the case of `CN1CCN(Cc2ccc(NC(=O)c3cncc(C#Cc4cnc5ccc(NCCCO)nn45)c3)cc2C(F)(F)F)CC1`, the growth in assay [1] was 1.94% (active); in assay [2], -2.42% (active); in assay [3] it was -70.8% (active); in assay [4], -0.64% (active); in assay [5], -68% (active); in assay [6] it was -19.2% (active). The results for the growth in assay [7], in assay [8] and in [9] were -87% (active), -86.3% (active) and -21% (active), respectively.
On to `CCc1cccc2c3c(sc12)C(c1ccc(OC)cc1)C(C#N)=C(/N=C/c1ccc(Cl)cc1)O3` (stereo unspecified), for which the growth was 20.2% in [1]; -25.7% (active) in [2]; 3.81% (active) in assay [3]; 30.6% in assay [4]; 20.1% in assay [5]; 21.1% in [6]. The growth in assay [7] is 4.03% (active); in [8], 38%; in assay [9], 59.8%.
Consider `Cc1ccc2c(c1)C13C(=C2Br)CCCN1C(=O)c1ccccc13` (stereo unspecified), for which the growth in [1] was 73%; in assay [2], 98.9%; in assay [3], 89.9%; in assay [4] it was 89.2%; in assay [5] it was 97.5%; in [7], 88%. The growth was 67.4% in assay [10], 103% in assay [8] and 92.5% in assay [9].
As to `O=C1/C(=C/C=C/c2ccco2)SC(=S)N1c1ccccc1`, the growth in [1] is 56.9%; in assay [2], 83.6%; in assay [3], 101%; in assay [4], 86.3%; in assay [5], 49.8%; in assay [6], 71.3%. The figures for the growth in assay [10], in assay [8] and in [9] were 70.7%, 26% and 79.9%, respectively.
For `CNC(=O)c1cc(Oc2ccc3nc(NC(=O)c4cc(N5CCOCC5)cc(C(F)(F)F)c4)sc3c2)ccn1`, the growth was 58.9% in assay [1]; 62.3% in assay [2]; 71.6% in assay [3]; 92.9% in [4]; 72.3% in assay [5]; 46.7% in assay [6]. Also, the growth is 72.4% in assay [10], 83.5% in [8] and 81.1% in [9].
As for `O=C1[C@H]2Cc3c([nH]c4ccccc34)[C@@H](c3ccc(Cl)cc3)N2C(=O)CN1C1CCN(Cc2ccccc2)CC1`, the growth in assay [1] is 23.7%; in [2], 27.1%; in assay [3] it was 79.8%; in assay [4] it was 66.5%; in assay [5], 63.7%; in assay [6], 30.4%. Further, the growth in [7] is 56.1%; in assay [8], 17.4%; in assay [9] it was 67.8%.
In the case of `CC(C)(C)n1nnnc1C(Nc1cccc2c1OCO2)c1cc2cccc3ccc4cccc1c4c32` (stereo unspecified), the growth in assay [1] was 71%; in assay [2] it was 81.2%; in assay [3], 115%; in [4], 83.5%; in assay [5] it was 85.9%; in assay [6], 59.4%. In addition, the values for the growth in assay [7], in [8] and in assay [9] were 85%, 86.7% and 94.4%, respectively.
Consider `Cc1cc(C)c2sc(=O)n(Cc3nnc(SCCC(=O)O)o3)c2n1`, for which the growth is 99.6% in assay [1]; 110% in [2]; 103% in [3]; 95.4% in assay [4]; 102% in assay [5]; 92.7% in assay [6]. Further, the growth was 95.5% in [10], 99.2% in [8] and 101% in assay [9].
Regarding `NS(=O)(=O)c1ccc(-n2cc(-c3cccc(NC(=O)c4ccc(N5CCOCC5)c(C(F)(F)F)c4)c3)nn2)cc1`, the growth was 39.3% in [1]; 61% in assay [2]; 65.2% in [3]; 62.9% in [4]; 54.2% in assay [5]; 23.5% in assay [6]. Also, the growth is 30.5% in [10], 9.34% (active) in assay [8] and 54.7% in assay [9].
On to `COc1cccc(O)c1/C=C(/C)c1ccc2c(OC)cccc2[o+]1`, for which the growth is 95.1% in assay [1]; 118% in [2]; 97.1% in assay [3]; 103% in assay [4]; 106% in assay [5]; 97.5% in assay [6]. Besides, the growth is 105% in assay [7], 83.9% in assay [8] and 101% in [9].
For the compound `Cc1cccc2c3c(sc12)C(c1ccc(F)cc1)C(C#N)=C(/N=C/c1ccc(Cl)cc1)O3` (stereo unspecified), the growth was 3.92% (active) in assay [1]; -28.5% (active) in [2]; 29.5% in assay [3]; 26.4% in [4]; 4.91% (active) in assay [5]; 5.84% (active) in assay [7]. In addition, the growth in assay [10] is 18%; in [8] it was 9.59% (active); in [9], 62.2%.
`Nc1nc(N)c2c(n1)NC(c1ccc(C(F)(F)F)cc1)CC(c1ccc(Nc3nc(NCCO)nc(N4CCOCC4)n3)cc1)=N2` (stereo unspecified): the growth in [1] was 37.2%; in assay [2], 50.4%; in assay [3] it was 66%; in [4] it was 84%; in assay [5], 45.6%; in [6], 49.2%. The growth is 64.6% in assay [7], 49.7% in assay [8] and 81.7% in assay [9].
`CCNC(=O)N1CCc2cc(OC)c(OCCc3ccc(OC)nc3)cc2C1c1ccc(OC)cc1C` (stereo unspecified): the growth is 14% in assay [1]; 5.66% (active) in assay [2]; 25.9% in [3]; 34.5% in assay [4]; 26.2% in [5]; 37.8% in [6]. The values for the growth in assay [7], in [8] and in [9] were 23.6%, 7.09% (active) and 43.9%, respectively.
In the case of `Cc1ccc2sc3c(c2c1)OC(N)=C(C#N)C3c1cccc(F)c1` (stereo unspecified), the growth is 6.97% (active) in assay [1]; -19.6% (active) in assay [2]; -0.701% (active) in [3]; 35% in assay [4]; 2.42% (active) in [5]; 9.24% (active) in [6]. Besides, the values for the growth in assay [10], in assay [8] and in assay [9] were 18.3%, 8.96% (active) and 51.3%, respectively.

The values are drawn from PubChem BioAssay (NCI).
